# Experimental data taken from PubChem BioAssay AID1259416 (Broad Institute, 2018).
# Several values for one entry are separate records, joined by “and”; a condition that tells them apart may be missing. Equal values may be shown once. About 2,600 (3.8%) of roughly 69,000 compounds were called active. Rule as the data show it: active = activity change below about -70% (passing the limit was not always enough); inconclusive = no clear call, values can overlap the other calls. The sample as a whole holds a higher share of actives than the screen did. The source holds several records for some structures; these can differ, active in one and inactive in another.
# Assay: inhibitors of Toxoplasma growth in IFN-γ-primed hosts – cell-based, primary screen (AID 1259416);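 also: host cells are HeLa cells infected with Toxoplasma gondii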
# Settings: Toxoplasma gondii growth in IFN-gamma-treated host cells; stronger effect = lower value; concentration not given here
row,Structure (SMILES),"activity change, negative = inhibition"
1,C[C@@H]1CN([C@H](C)CO)C(=O)c2cc(NC(=O)NC3CCCCC3)ccc2O[C@@H](C)CCCCO[C@H]1CN(C)S(C)(=O)=O,-35.8% (inactive)
2,NCC(=O)CCC(=O)OCc1ccccc1,9.17% (inactive)
3,CN1C(=O)CCc2cc(C(=O)NCc3cccc(Cl)c3)ccc21,-50% (inactive)
4,COc1ccc(-c2nc3c(s2)CN(S(=O)(=O)c2ccc(C)cc2C)CC3)cc1OC,-101% (active)
5,Cc1ccc(O)c(CCc2ccccc2)n1,8.51% (inactive) and 1.67% (inactive)
6,O=C(C1CCN(S(=O)(=O)c2ccc3[nH]c(=O)ccc3c2)CC1)N1CCN(c2ccccc2F)CC1,27.2% (inactive)
7,CCOC(=O)N1CCC(NCc2ccccc2-n2ccnc2C)CC1,4.98% (inactive)
8,CCCCCc1ccc(C#Cc2ccc(OC(F)F)cc2)cc1,5.21% (inactive)
9,COc1ccccc1C(=O)NCCc1csc(-c2ccc(Cl)cc2)n1,-74% (active)
10,CN1CCO[C@@H]2CN(C(=O)CC3Cc4ccccc4C3)C[C@@H]2C1,112% (inactive)
11,COCCn1nnnc1CN(Cc1ccccc1)Cc1cc2ccc(C)c(C)c2[nH]c1=O,-81.4% (active)
12,C[C@H]1CN([C@@H](C)CO)S(=O)(=O)c2ccc(C#Cc3cccc(F)c3)cc2O[C@@H]1CN(C)S(=O)(=O)c1cn(C)cn1,-91.2% (active)
13,O=C(/C=C/c1ccc2c(c1)OCO2)NCc1ccc(F)cc1,2.56% (inactive)
14,COc1ccccc1OCc1cc(C(=O)NCCF)n[nH]1,35.8% (inactive)
15,COCc1nnn2c1CN(Cc1ccc(C)s1)CCC2,-49.3% (inactive)
16,CCc1cn[nH]c1C1CCN(C(=O)C2COc3c(cccc3OC)C2)CC1 (stereo not drawn),-0.504% (inactive)
17,Cc1cc(N2CCN(c3nc(C)cc(C)n3)CC2)ncn1,3.08% (inactive)
18,CC1CCCCC12NC(=O)N(CC(=O)N1CCN(Cc3ccccn3)CC1)C2=O (stereo not drawn),13.9% (inactive)
19,COCC(=O)N1CCC(N(C)Cc2ccccc2)CC1C(=O)O (stereo not drawn),3.74% (inactive)
20,C[C@H]1CN([C@@H](C)CO)S(=O)(=O)c2ccc(C#CC3(O)CCCC3)cc2O[C@@H]1CN(C)C(=O)Nc1cccc(F)c1,-69.9% (inactive)
21,CN(C)C(=O)[C@@]12CCCN(Cc3cccs3)C[C@@H]1CN(Cc1cnn(C)c1)C2,-0.124% (inactive)
22,c1cncc(-c2nc3c(c(NCCC4CCOC4)n2)CCNC3)c1 (stereo not drawn),-9.13% (inactive)

row,Structure (SMILES),"activity change, negative = inhibition"
1,CC(C)NC(=O)N(C)C[C@H]1Oc2c(NS(=O)(=O)c3cccs3)cccc2C(=O)N([C@H](C)CO)C[C@H]1C,-14.3% (inactive)
2,COCCc1noc(CN2CCCC2c2ccccn2)n1 (stereo not drawn),8.04% (inactive)
3,COC(=O)Nc1nc2ccc(Sc3ccccc3)cc2[nH]1,-69.1% (inactive) and 7.35% (inactive) and -78% (active)
4,CC(C)NC(=O)N1CC2(C1)[C@H](c1ccccc1)[C@H](CO)N2C(=O)C1CCOCC1,-2.06% (inactive)
5,CC1CCN(C(=O)c2cc(=O)n(CC(=O)Nc3ccc(C(C)C)cc3)c3ccccc23)CC1,-28.9% (inactive)
6,CC1=C(C(=O)NCCCN2CC(C)CC(C)C2)C2(CCN(Cc3ccccc3)CC2)OC1=O (stereo not drawn),-65.1% (inactive)
7,c1ccc2ncc(-c3ccncn3)cc2c1,1.85% (inactive)
8,Cc1cccc(-c2[nH]n3c(=O)cc(C(C)n4cnc5ccccc5c4=O)nc3c2C)c1 (stereo not drawn),-29.3% (inactive)
9,O=S(=O)(c1ccccc1)N1CC2CN(Cc3ccc(O)cc3)CC2C1 (stereo not drawn),-5.71% (inactive)
10,CCn1c(-c2cc(NC(=O)c3ccncc3)n[nH]2)cc2ccccc21,-91% (active)
11,CNC[C@@H]1OCCCC[C@H](C)Oc2ccc(NS(=O)(=O)c3ccc(F)cc3)cc2C(=O)N([C@@H](C)CO)C[C@@H]1C,41.1% (inactive)
12,Cc1c(CN(C)C(=O)COc2cccnc2)[nH]c2ccccc12,66.9% (inactive)
13,COc1ccc(CCCOC(Cn2ccnc2)c2ccc(OC)cc2)cc1 (stereo not drawn),-83.3% (active)
14,COc1ccc(-c2noc(-c3c(O)c4ccccc4n(C)c3=O)n2)cc1F,31.1% (inactive)
15,CCCNc1ncc(-c2nccn2CC2CCOCC2)cn1,0.573% (inactive)
16,Cc1nn(-c2ccccc2)c(C)c1-c1ccnc(NCc2cnc3ccccn23)n1,-82.8% (active)
17,C[C@H]1CN([C@@H](C)CO)C(=O)CCCn2cc(nn2)CO[C@@H]1CN(C)S(=O)(=O)c1ccc(-n2cccn2)cc1,-30.5% (inactive)
18,Cc1ccc(C(=O)N2CCC3(CC2)C(=O)N(C)CCN3CC2CC2)cn1,1.05% (inactive)
19,COc1ccc(C(=O)N2CC(C(=O)N3CCOCC3)C3(CCOCC3)C2)cc1 (stereo not drawn),2.42% (inactive)
20,Cn1ccnc1-c1c(-c2ccccc2)ncn1CC(O)Cc1ccccc1 (stereo not drawn),-0.253% (inactive)
21,COc1cccc(NC(=O)N2CCC3(CC2)CC(=O)c2ccccc2O3)c1,-5.86% (inactive)
